PubChem BioAssay (Tox21)
Values joined by “and” are separate entries in the source; they are usually repeats but may differ in a detail not shown here. Equal values may be shown once. Where a structure was tested more than once in an assay, its records may differ in their call. Active and inactive are the calls of the source. A call without a number means that no potency is given here. Unless noted, calls come from the whole dose curve; as a rule, active = well fitted curve in the direction sought with a large enough effect in the repeat runs; inconclusive = weak or mixed curves; inactive = no such curve, though single readings can be large; an effect the other way counts as inactive or inconclusive.

Experiments:
[1] = qHTS assay for identifying genotoxic compounds that show differential cytotoxicity against isogenic chicken DT40 cell lines with known DNA damage response pathways - wild type cell line (AID 743012); note: nearly all actives have a fitted effect of over 60% in size; note: potency is the fitted concentration of half-maximal effect
How it was run: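 Parental DNA repair-proficient DT40 cells, 300 per well, were pre-incubated ~0.5 h at 37 C/5% CO2, pin-dosed with compounds in DMSO, then incubated 40 h. Viability was read as CellTiter-Glo luminescence after 30 min at room temperature.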

[2] = qHTS assay for identifying genotoxic compounds that show differential cytotoxicity against isogenic chicken DT40 cell lines with known DNA damage response pathways - Rev3 mutant cell line (AID 743014); note: nearly all actives have a fitted effect of over 55% in size; note: potency is the fitted concentration of half-maximal effect
[3] = qHTS assay for identifying genotoxic compounds that show differential cytotoxicity against isogenic chicken DT40 cell lines with known DNA damage response pathways - Rad54/Ku70 mutant cell line (AID 743015); note: nearly all actives have a fitted effect of over 60% in size; note: potency is the fitted concentration of half-maximal effect
[4] = qHTS assay to identify small molecule antagonists of the androgen receptor (AR) signaling pathway - cell viability counter screen (AID 743033; note: nearly all actives have a fitted effect of over 45% in size; note: potency is the fitted concentration of half-maximal effect)
[5] = molecular target: Androgen receptor (Homo sapiens) (UniProt P10275); assay: qHTS assay to identify small molecule agonists of the androgen receptor (AR) signaling pathway (AID 743036; active = well fitted activation curve with a large enough effect in the signal ratio in the repeat runs, with a control signal flat, not every such curve was filed as active; inconclusive = weak or mixed curves, or effect the other way; inactive = no such curve, though single readings can be large or run the other way; the % refers to the signal ratio)
How it was run: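 In this Tox21 qHTS, 2,000 HEK293 AR-bla cells per well were incubated with compounds for 16 h at 37C and 5% CO2. Fluorescence intensity was recorded 2 h after adding LiveBLAzer B/G FRET substrate at room temperature.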

[6] = molecular target: Androgen receptor (Homo sapiens) (UniProt P10275); assay: qHTS assay to identify small molecule agonists of the androgen receptor (AR) signaling pathway using the MDA cell line (AID 743040; note: nearly all actives have a fitted effect of over 20% in size; note: potency is the fitted concentration of half-maximal effect)
How it was run: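 Cells plated, 5 h at 37C/0% CO2; compound or DMSO pinned; 16 h at 37C; ONE-Glo added; luminescence measured after 30 min at room temperature. Reporter line: MDA-kb2 with MMTV-luciferase responsive to AR and GR.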

[7] = qHTS assay to identify small molecule antagonists of the androgen receptor (AR) signaling pathway using the MDA cell line - cell viability counter screen (AID 743041; note: nearly all actives have a fitted effect of over 45% in size; note: potency is the fitted concentration of half-maximal effect)
How it was run: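 Cells were plated at 3,000 per well and left 5 h. Compounds in DMSO were then pinned in, followed by R1881. After 16 h at 37C, CellTiter-Fluor fluorescence gave viability.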

[8] = molecular target: Androgen receptor (Homo sapiens) (UniProt P10275); assay: qHTS assay to identify small molecule antagonists of the androgen receptor (AR) signaling pathway using the MDA cell line (AID 743042; note: nearly all actives have a fitted effect of over 55% in size; note: potency is the fitted concentration of half-maximal effect)
How it was run: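 Antagonist mode: compounds plus R1881 agonist added to MDA-kb2 AR-luc cells, incubated 16 h at 37C. Luciferase reporter luminescence quantified, with multiplexed CellTiter-Fluor readout for cell viability.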

[9] = qHTS assay to identify small molecule antagonists of the thyroid receptor (TR) signaling pathway - cell viability counter screen (AID 743064); note: nearly all actives have a fitted effect of over 50% in size; note: potency is the fitted concentration of half-maximal effect
How it was run: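 Counter screen for cytotoxicity: compound plus T3 (1 nM final) on GH3.TRE-Luc cells, 23.5 h at 37 °C, then fluorescence viability readout with CellTiter-Fluor.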

[10] = qHTS assay to identify small molecule antagonists of the thyroid receptor (TR) signaling pathway (AID 743065); note: nearly all actives have a fitted effect of over 55% in size; note: potency is the fitted concentration of half-maximal effect
How it was run: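 Antagonism measured as loss of luciferase signal in GH3 cells stably carrying a TRE-luciferase reporter, co-treated with compound and T3 (1 nM final) for 23.5 h at 37 C. Viability was read in the same well by CellTiter-Fluor.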

[11] = tested on: thyroid hormone receptor (rat, GH3 cells); assay: qHTS assay to identify small molecule agonists of the thyroid receptor (TR) signaling pathway (AID 743066; calls by dose curve)
[12] = qHTS assay to identify small molecule antagonists of the estrogen receptor alpha (ER-alpha) signaling pathway - cell viability counter screen (AID 743074; calls by dose curve;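 note: HEK293 cells carrying ER-alpha-UAS-bla reporter stimulated with 17beta-estradiol; nearly all actives have a fitted effect of over 45% in size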; note: potency is the fitted concentration of half-maximal effect)
[13] = molecular target: Estrogen receptor (Homo sapiens) (UniProt P03372); assay: qHTS assay to identify small molecule agonists of the estrogen receptor alpha (ER-alpha) signaling pathway (AID 743075; calls by dose curve; note: potency is the fitted concentration of half-maximal effect); conditions: HEK293 ER-alpha-UAS-bla, beta-lactamase FRET ratio, 18 h; activation: at 70.1 µM (top of the series)
[14] = molecular target: Estrogen receptor (Homo sapiens) (UniProt P03372); assay: qHTS assay to identify small molecule agonists of the estrogen receptor alpha (ER-alpha) signaling pathway using the BG1 cell line (AID 743079); conditions: BG1Luc4E2 cells, ERE-luciferase agonist, 22 h; note: potency is the fitted concentration of half-maximal effect; nearly all actives have a fitted effect of over 20% in size
[15] = qHTS assay to identify small molecule antagonists of the estrogen receptor alpha (ER-alpha) signaling pathway using the BG1 cell line - cell viability counter screen (AID 743081);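 note: compound given together with 17beta-estradiol as the ER stimulus; nearly all actives have a fitted effect of over 45% in size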; note: potency is the fitted concentration of half-maximal effect
[16] = molecular target: Estrogen receptor (Homo sapiens) (UniProt P03372); assay: qHTS assay to identify small molecule antagonists of the estrogen receptor alpha (ER-alpha) signaling pathway (AID 743069; active = well fitted curve in the direction sought with a large enough effect in the signal ratio in the repeat runs, not every such curve was filed as active; inconclusive = weak or mixed curves, or effect the other way; inactive = no such curve, though single readings can be large or run the other way; the % refers to the signal ratio; note: potency is the fitted concentration of half-maximal effect)
How it was run: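 ER-alpha-UAS-bla GripTite HEK293 line; 2% charcoal-stripped FBS overnight; plated, 4 hr 37C/5% CO2; cpd in DMSO + 17beta-estradiol, 18 hr 37C; LiveBLAzer B/G FRET substrate 2 hr RT; fluorescence intensity.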

[17] = qHTS assay to identify small molecule antagonists of the estrogen receptor alpha (ER-alpha) signaling pathway using the BG1 cell line (AID 743080; calls by dose curve;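 note: BG1 cells stimulated with 17beta-estradiol alongside compound; nearly all actives have a fitted effect of over 25% in size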; note: potency is the fitted concentration of half-maximal effect)
How it was run: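 BG1-Luc-4E2 cells (endogenous full-length ER-alpha, stable 4×ERE-luciferase) were starved 5 days in phenol-red-free medium with 10% charcoal-stripped FBS, plated 24 h, then given compound plus 17beta-estradiol for 21.5 h at 37 C; ONE-Glo luminescence read after 30 min.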

Aromatase (Homo sapiens) = Aromatase (Homo sapiens) (UniProt P11511); assay: qHTS assay to identify aromatase inhibitors (AID 743083); note: nearly all actives have a fitted effect of over 55% in size; note: potency is the fitted concentration of half-maximal effect
[18] = molecular target: Androgen receptor (Homo sapiens) (UniProt P10275); assay: qHTS assay to identify small molecule antagonists of the androgen receptor (AR) signaling pathway (AID 743035; active = well fitted inhibition curve with a large enough effect in the signal ratio in the repeat runs, not every such curve was filed as active; inconclusive = weak or mixed curves, or effect the other way; inactive = no such curve, though single readings can be large or run the other way; the % refers to the signal ratio)
How it was run: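 HEK293 cells stably carrying a UAS-driven beta-lactamase reporter (AR-UAS-bla GripTite) were plated for 4 h at 37C, then given compound and the agonist R1881 and incubated 16 h. Reporter activity was read by LiveBLAzer B/G FRET fluorescence after 2 h at room temperature.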

Sequence of Estrogen receptor (Homo sapiens) (P03372 whole entry, looked up): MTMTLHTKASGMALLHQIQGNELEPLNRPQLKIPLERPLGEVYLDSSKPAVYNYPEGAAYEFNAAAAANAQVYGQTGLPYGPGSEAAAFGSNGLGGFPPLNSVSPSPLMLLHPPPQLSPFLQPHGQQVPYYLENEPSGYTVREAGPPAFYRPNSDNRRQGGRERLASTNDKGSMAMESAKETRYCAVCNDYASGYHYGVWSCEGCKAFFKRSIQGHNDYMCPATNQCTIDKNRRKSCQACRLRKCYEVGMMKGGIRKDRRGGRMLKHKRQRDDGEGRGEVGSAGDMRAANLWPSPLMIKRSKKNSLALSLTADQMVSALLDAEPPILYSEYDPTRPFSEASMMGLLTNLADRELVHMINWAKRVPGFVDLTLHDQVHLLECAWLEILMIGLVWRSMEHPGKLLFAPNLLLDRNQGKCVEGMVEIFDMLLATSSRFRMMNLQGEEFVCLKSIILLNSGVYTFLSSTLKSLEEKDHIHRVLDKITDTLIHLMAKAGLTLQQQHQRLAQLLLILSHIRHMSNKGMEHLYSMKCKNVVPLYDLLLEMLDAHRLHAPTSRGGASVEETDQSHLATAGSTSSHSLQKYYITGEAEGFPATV
Sequence of Androgen receptor (Homo sapiens) (P10275 whole entry, looked up): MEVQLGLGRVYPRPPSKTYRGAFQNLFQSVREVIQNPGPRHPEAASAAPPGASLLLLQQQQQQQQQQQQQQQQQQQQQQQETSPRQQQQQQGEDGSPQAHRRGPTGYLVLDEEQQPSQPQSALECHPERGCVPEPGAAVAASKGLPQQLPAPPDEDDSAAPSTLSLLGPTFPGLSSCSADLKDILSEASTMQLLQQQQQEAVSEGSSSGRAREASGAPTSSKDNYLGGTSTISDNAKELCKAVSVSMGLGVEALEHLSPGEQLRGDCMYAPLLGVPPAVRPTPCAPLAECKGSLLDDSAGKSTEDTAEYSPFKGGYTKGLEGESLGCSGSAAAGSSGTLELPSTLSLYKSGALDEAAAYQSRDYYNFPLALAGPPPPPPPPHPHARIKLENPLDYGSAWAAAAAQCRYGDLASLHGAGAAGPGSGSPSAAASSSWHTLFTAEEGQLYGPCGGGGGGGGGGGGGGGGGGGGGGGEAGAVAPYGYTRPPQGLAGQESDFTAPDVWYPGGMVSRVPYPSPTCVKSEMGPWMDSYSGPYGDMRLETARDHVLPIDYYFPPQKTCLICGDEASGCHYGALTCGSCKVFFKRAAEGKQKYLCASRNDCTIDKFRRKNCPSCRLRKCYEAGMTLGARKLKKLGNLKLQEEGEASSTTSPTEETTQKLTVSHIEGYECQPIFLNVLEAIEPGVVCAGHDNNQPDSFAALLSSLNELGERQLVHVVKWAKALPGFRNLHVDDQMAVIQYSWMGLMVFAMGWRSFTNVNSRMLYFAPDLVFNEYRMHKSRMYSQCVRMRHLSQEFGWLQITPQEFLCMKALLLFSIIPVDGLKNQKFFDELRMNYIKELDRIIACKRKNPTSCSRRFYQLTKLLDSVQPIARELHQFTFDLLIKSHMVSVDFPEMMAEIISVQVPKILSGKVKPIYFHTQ
Sequence of Aromatase (Homo sapiens) (P11511 whole entry, looked up): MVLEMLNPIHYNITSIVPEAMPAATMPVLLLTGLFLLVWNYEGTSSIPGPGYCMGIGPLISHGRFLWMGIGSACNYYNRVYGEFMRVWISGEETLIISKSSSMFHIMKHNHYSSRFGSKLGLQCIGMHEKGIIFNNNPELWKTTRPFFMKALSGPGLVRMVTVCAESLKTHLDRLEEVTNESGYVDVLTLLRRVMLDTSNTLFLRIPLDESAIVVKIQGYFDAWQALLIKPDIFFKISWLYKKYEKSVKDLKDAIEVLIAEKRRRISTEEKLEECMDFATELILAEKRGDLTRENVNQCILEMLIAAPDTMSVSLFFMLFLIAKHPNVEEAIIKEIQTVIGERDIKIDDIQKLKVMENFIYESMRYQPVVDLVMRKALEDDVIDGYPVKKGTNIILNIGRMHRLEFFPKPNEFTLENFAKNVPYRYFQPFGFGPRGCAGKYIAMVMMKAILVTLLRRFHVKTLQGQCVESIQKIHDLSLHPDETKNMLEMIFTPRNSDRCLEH

Row | Structure (SMILES) | Potency [1] | Potency [2] | Potency [3] | Potency [4] | Potency [5] | Potency [6] | Potency [7] | Potency [8] | Potency [9] | Potency [10] | Potency [11] | Potency [12] | Potency [13] | Potency [14] | Potency [15] | Potency [16] | Potency [17] | Potency (Aromatase (Homo sapiens)) | Potency [18]
1 | CCCCCCOC(=O)c1ccc(O)cc1 | 21.7 µM (active) and inactive | 48.6 µM (active) | 48.6 µM (active) | inactive | inactive | inactive | inactive | inactive | inactive | inactive | inactive | inactive | 49 µM [inconclusive] (active) and 24.5 µM [inconclusive] (active) | 5.45 µM (active) and 17.2 µM (active) | inactive |  |  |  | 
2 | CCCCCCCC/C=C\CCCCCCCCOCCO | 5.62 µM (active) | 5.62 µM (active) | 8.91 µM (active) | 22.6 µM (active) |  |  | 14.1 µM (active) |  | 25.1 µM (active) | 11.2 µM (active) | inactive | 56.8 µM (active) |  |  | 39.8 µM (active) | 9 µM [inconclusive] (active) | 10 µM (active) | 35.5 µM (active) | 
3 | COc1cc(-c2ccc(N=C=O)c(OC)c2)ccc1N=C=O | inactive | inactive | inactive | inactive |  |  | inactive |  | inactive | inactive | inactive | inactive |  |  | inactive |  |  | inactive | 
4 | CC(NN)c1ccccc1 (stereo not drawn) | inactive | inactive | inactive | inactive |  |  | inactive |  |  |  |  | inactive |  |  | inactive |  | inactive | inactive | 
5 | Cc1cc(O)c(Cl)c(C)c1Cl | 24.3 µM (active) | 24.3 µM (active) | 17.2 µM (active) | 27.5 µM (active) |  | inactive |  | 54.5 µM (active) | 17.2 µM (active) | 24.3 µM (active) | inactive |  | inactive |  | inactive |  |  | 48.6 µM (active) | 
6 | CCCC(=O)OC[C@@H](OC(=O)CCC)[C@@H](OC(=O)CCC)[C@H](Cn1c2nc(=O)[nH]c(=O)c-2nc2cc(C)c(C)cc21)OC(=O)CCC | 11.9 µM (active) | 13.3 µM (active) | 10.6 µM (active) | inactive |  | 5.31 µM (active) |  | 23.7 µM (active) |  | 21.1 µM (active) | inactive | inactive | inactive |  |  |  | 29.8 µM (active) | inactive | inactive
7 | C=C(C)C(=O)OCC(O)COc1ccc(C(C)(C)c2ccc(OCC(O)COC(=O)C(=C)C)cc2)cc1 (stereo not drawn) | 5.45 µM (active) | 6.86 µM (active) | 6.86 µM (active) | 24.5 µM (active) |  |  | 21.7 µM (active) |  |  | 61.1 µM (active) | inactive | 43.6 µM (active) | inactive |  |  |  |  | 30.6 µM (active) | 
